Read-out in test [1]: TIMP metallopeptidase inhibitor 1 (TIMP1), TIMP1 (gene 7076)
Nature of the test: BSK_hDFCGF_TIMP1: BioMAP Diversity Plus: hDFCGF Assay for TIMP metallopeptidase inhibitor 1 (TIMP1) Biomarker Activity (AID 2283062). As to conditions: primary human foreskin fibroblasts; actives raise or lower the signal. The method in brief: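 Primary human foreskin fibroblasts in the hDFCGF system were dosed with compound for 24 h, then TIMP-1 was measured by ELISA. Activity was fitted bidirectionally relative to DMSO control; parallel SRB staining assessed cytotoxicity.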

Read-out in test [2]: Monokine induced gamma interferon (MIG), CXCL9 (gene 4283)
Nature of the test: BSK_hDFCGF_MIG: BioMAP Diversity Plus: hDFCGF Assay for Monokine induced gamma interferon (MIG) Biomarker Activity (AID 2283063). As to conditions: primary human foreskin fibroblasts; actives raise or lower the signal. The method in brief: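 ELISA read-out of MIG from primary human dermal fibroblasts 24 h post-dosing. Gain or loss of signal fitted bidirectionally, DMSO as baseline.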

Read-out in test [3]: Matrix Metallopeptidase 1 (MMP1), MMP1 (gene 4312)
Nature of the test: BSK_hDFCGF_MMP1: BioMAP Diversity Plus: hDFCGF Assay for Matrix Metallopeptidase 1 (MMP1) Biomarker Activity (AID 2283064). As to conditions: primary human foreskin fibroblasts; actives raise or lower the signal. The method in brief: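 hDFCGF primary fibroblasts (human foreskin); chemical added; 24 h; MMP1 by ELISA; bidirectional fit vs DMSO.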

Read-out in test [4]: Vascular cell adhesion molecule 1 (VCAM1), VCAM1 (gene 7412)
The test can be described thus: BSK_hDFCGF_VCAM1: BioMAP Diversity Plus: hDFCGF Assay for Vascular cell adhesion molecule 1 (VCAM1) Biomarker Activity (AID 2283065). To be noted: primary human foreskin fibroblasts; actives raise or lower the signal. The procedure, abridged: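 Primary human foreskin fibroblasts (hDFCGF system) were dosed with chemical and VCAM-1 was measured by ELISA 24 h later. Bidirectional curve fitting used DMSO as negative control and activity baseline.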

Read-out in test [5]: Plasminogen activator inhibitor-1 (PAI1), SERPINE1 (gene 5054)
Nature of the test: BSK_hDFCGF_PAI1: BioMAP Diversity Plus: hDFCGF Assay for Plasminogen activator inhibitor-1 (PAI1) Biomarker Activity (AID 2283066). To be noted: primary human foreskin fibroblasts; actives raise or lower the signal. The method in brief:
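Primary dermal fibroblasts (human foreskin), hDFCGF system; compound 24 h; PAI-1 by ELISA; bidirectional fit vs DMSO control.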

Read-out in test [6]: Intercellular Adhesion Molecule 1 (ICAM1), ICAM1 (gene 3383)
Nature of the test: BSK_KF3CT_ICAM1: BioMAP Diversity Plus: KF3CT Assay for Intercellular Adhesion Molecule 1 (ICAM1) Biomarker Activity (AID 2283067). To be noted: primary human keratinocytes with fibroblasts; actives raise or lower the signal. The method in brief:
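Human keratinocyte plus foreskin fibroblast primary co-culture was exposed to chemical for 24 h. ICAM-1 was then quantified by ELISA, and the data were fit bidirectionally against DMSO as the negative control and baseline.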

Read-out in test [7]: Interferon-gamma inducible Protein 10 (IP10), CXCL10 (gene 3627)
Nature of the test: BSK_KF3CT_IP10: BioMAP Diversity Plus: KF3CT Assay for Interferon-gamma inducible Protein 10 (IP10) Biomarker Activity (AID 2283068). As to conditions: primary human keratinocytes with fibroblasts; actives raise or lower the signal. The procedure, abridged:
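Human keratinocyte plus foreskin fibroblast primary co-culture exposed to test chemical for 24 h; IP-10 measured by ELISA. Concentration-response fitted bidirectionally against DMSO control as baseline.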

Test [8] in a line: BSK_KF3CT_SRB: Viability Assessment in the BioMAP Diversity Plus: KF3CT Assay (AID 2283069).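 Also: total protein by sulforhodamine B staining as a cytotoxicity measure; read 24 h after compound addition; fitted for both signal gain and loss against DMSO baseline.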 To be noted: primary human keratinocytes with fibroblasts. The method in brief: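 Keratinocytes co-cultured with foreskin fibroblasts (human primary); chemical added, 24 h; fix 10% TCA, stain 0.1% SRB, A560. Bidirectional fit vs DMSO.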
Read-out in test [9]: Interleukin-1 alpha (IL1a), IL1A (gene 3552)
The test can be described thus: BSK_KF3CT_IL1a: BioMAP Diversity Plus: KF3CT Assay for Interleukin-1 alpha (IL1a) Biomarker Activity (AID 2283070). As to conditions: primary human keratinocytes with fibroblasts; actives raise or lower the signal. The method in brief:
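Chemicals were dosed onto co-cultured human keratinocytes and foreskin fibroblasts, IL-1a was quantified by ELISA at 24 h, and activity was fitted in both directions relative to DMSO controls.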

Read-out in test [10]: TIMP metallopeptidase inhibitor 2 (TIMP2), TIMP2 (gene 7077)
The test can be described thus: BSK_KF3CT_TIMP2: BioMAP Diversity Plus: KF3CT Assay for TIMP metallopeptidase inhibitor 2 (TIMP2) Biomarker Activity (AID 2283071). To be noted: primary human keratinocytes with fibroblasts; actives raise or lower the signal. The method in brief: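 Cells: human keratinocytes co-cultured with foreskin fibroblasts. Treat with chemical, 24 h. Measure TIMP-2 by ELISA; fit curves bidirectionally vs DMSO baseline.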

Read-out in test [11]: Transforming growth factor beta 1 (TGFb1), TGFB1 (gene 7040)
Nature of the test: BSK_KF3CT_TGFb1: BioMAP Diversity Plus: KF3CT Assay for Transforming growth factor beta 1 (TGFb1) Biomarker Activity (AID 2283072). As to conditions: primary human keratinocytes with fibroblasts; actives raise or lower the signal. The method in brief:
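Primary human skin cells (keratinocytes, foreskin fibroblasts) were co-cultured, exposed to test chemical and sampled at 24 h. TGF-b1 levels were measured by ELISA and fitted bidirectionally relative to DMSO.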

Read-out in test [12]: C-C motif chemokine 2 (Homo sapiens) (UniProt P13500)
The test can be described thus: BSK_KF3CT_MCP1: BioMAP Diversity Plus: KF3CT Assay for Monocyte Chemoattractant Protein 1 (MCP1/CCL2) Biomarker Activity (AID 2283073). To be noted: primary human keratinocytes with fibroblasts; actives raise or lower the signal. The method in brief: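 Human keratinocyte plus foreskin fibroblast primary co-culture exposed to chemical for 24 h. MCP-1 levels measured by ELISA. Bidirectional curve fitting relative to DMSO negative control as baseline.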

Read-out in test [13]: Matrix Metallopeptidase 9 (MMP9), MMP9 (gene 4318)
Nature of the test: BSK_KF3CT_MMP9: BioMAP Diversity Plus: KF3CT Assay for Matrix Metallopeptidase 9 (MMP9) Biomarker Activity (AID 2283074). To be noted: primary human keratinocytes with fibroblasts; actives raise or lower the signal. The procedure, abridged: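 Human keratinocyte/foreskin fibroblast co-culture; compound added; 24 h; MMP-9 by ELISA; bidirectional fit vs DMSO baseline.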

Read-out in test [14]: urokinase plasminogen activator (uPA), PLAU (gene 5328)
The test can be described thus: BSK_KF3CT_uPA: BioMAP Diversity Plus: KF3CT Assay for urokinase plasminogen activator (uPA) Biomarker Activity (AID 2283075). To be noted: primary human keratinocytes with fibroblasts; actives raise or lower the signal. The method in brief:
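ELISA readout of uPA, analyzed for signal gain or loss relative to DMSO, from a human primary keratinocyte–foreskin fibroblast co-culture measured 24 h after chemical treatment.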

Read-out in test [15]: CD40, CD40 (gene 958)
The test can be described thus: BSK_LPS_CD40: BioMAP Diversity Plus: LPS Assay for CD40 Biomarker Activity (AID 2283076). As to conditions: primary human HUVEC with PBMC; actives raise or lower the signal. The method in brief:
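Primary human umbilical vein endothelial cells co-cultured with peripheral blood mononuclear cells, LPS-stimulated, were dosed with chemical and read 24 h later. CD40 levels were measured by ELISA and fitted bidirectionally against DMSO as negative control and baseline.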

Read-out in test [16]: E-selectin (Homo sapiens) (UniProt P16581)
The test can be described thus: BSK_LPS_Eselectin: BioMAP Diversity Plus: LPS Assay for Eselectin Biomarker Activity (AID 2283077). To be noted: primary human HUVEC with PBMC; actives raise or lower the signal. The method in brief: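 Human umbilical vein endothelial cells co-cultured with peripheral blood mononuclear cells under LPS stimulation; E-selectin measured by ELISA 24 h after chemical dosing. Activity fitted bidirectionally against DMSO as negative control and baseline.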

Read-out in test [17]: Interleukin-8 (IL8), CXCL8 (gene 3576)
The test can be described thus: BSK_LPS_IL8: BioMAP Diversity Plus: LPS Assay for Interleukin-8 (IL8) Biomarker Activity (AID 2283078). As to conditions: primary human HUVEC with PBMC; actives raise or lower the signal. The procedure, abridged: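 Human umbilical vein endothelial cells co-cultured with PBMC were stimulated with LPS; IL-8 levels were measured by ELISA 24 h after chemical dosing. Activity was fitted bidirectionally against DMSO as negative control and baseline.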

Test [18] is described as follows: BSK_LPS_SRB: Viability Assessment in the BioMAP Diversity Plus: LPS Assay (AID 2283079).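 Also: total protein by sulforhodamine B absorbance as a cytotoxicity measure; measured one day after compound addition; fitted in both directions against DMSO so loss or gain of signal counts.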 To be noted: primary human HUVEC with PBMC. The method in brief:
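Human umbilical vein endothelial cells co-cultured with PBMC (LPS system) were dosed for 24 h. Total protein was stained with 0.1% sulforhodamine B after 10% TCA fixation, read at 560 nm, and fitted bidirectionally against DMSO baseline.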

Read-out in test [19]: Interleukin-1 alpha (IL1a), IL1A (gene 3552)
Nature of the test: BSK_LPS_IL1a: BioMAP Diversity Plus: LPS Assay for Interleukin-1 alpha (IL1a) Biomarker Activity (AID 2283080). As to conditions: primary human HUVEC with PBMC; actives raise or lower the signal. The method in brief:
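Human umbilical vein endothelial cells co-cultured with peripheral blood mononuclear cells were LPS-stimulated and exposed to test chemicals for 24 h. IL-1 alpha was quantified by ELISA, with bidirectional curve fitting against DMSO as the negative control and baseline.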

Read-out in test [20]: Monocyte Chemoattractant Protein-1 (MCP1), CCL2 (gene 6347)
The test can be described thus: BSK_LPS_MCP1: BioMAP Diversity Plus: LPS Assay for Monocyte Chemoattractant Protein-1 (MCP1) Biomarker Activity (AID 2283081). As to conditions: primary human HUVEC with PBMC; actives raise or lower the signal. The procedure, abridged:
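HUVEC plus PBMC co-culture (human primary cells, LPS system) exposed to test chemical for 24 h; MCP-1 measured by ELISA. Bidirectional curve fitting against DMSO baseline; parallel SRB total-protein staining flags overt cytotoxicity.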

Activity calls are given as the source filed them. The calls were made as follows: active = hit-call score of the fitted dose curve at least 0.9, where 1 is the maximum; inactive = score below 0.9.

Chain of E-selectin (Homo sapiens) (P16581 whole entry, looked up): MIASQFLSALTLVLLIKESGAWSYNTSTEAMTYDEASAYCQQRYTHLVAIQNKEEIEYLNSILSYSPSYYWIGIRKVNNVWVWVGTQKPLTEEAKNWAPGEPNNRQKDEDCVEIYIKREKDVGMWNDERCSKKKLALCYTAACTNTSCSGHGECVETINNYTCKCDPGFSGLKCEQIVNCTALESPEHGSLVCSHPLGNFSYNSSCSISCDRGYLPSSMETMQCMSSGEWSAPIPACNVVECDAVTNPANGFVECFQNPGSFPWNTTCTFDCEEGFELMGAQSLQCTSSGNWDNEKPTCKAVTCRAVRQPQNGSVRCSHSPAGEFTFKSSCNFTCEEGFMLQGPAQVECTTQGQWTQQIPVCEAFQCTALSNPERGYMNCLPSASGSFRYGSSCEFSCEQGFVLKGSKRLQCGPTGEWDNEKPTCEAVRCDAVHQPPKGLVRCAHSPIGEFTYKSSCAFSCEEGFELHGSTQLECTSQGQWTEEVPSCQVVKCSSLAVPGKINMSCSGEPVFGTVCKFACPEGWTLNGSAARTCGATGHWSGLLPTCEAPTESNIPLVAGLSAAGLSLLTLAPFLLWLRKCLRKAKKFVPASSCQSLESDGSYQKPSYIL

With `CCCCC(CC)COC(=O)c1ccc(C(=O)OCC(CC)CCCC)cc1` (stereo not given), the result in test [1], in test [2], in test [3], in test [4], in test [5] and in test [6] was inactive. The outcome in test [7], in [8], in [9], in test [10], in [11] and in [12] was inactive. Further, the result in [13], in test [14], in [15], in [16], in test [17] and in test [18] was inactive. The result in test [19] and in test [20] was inactive.

`CN(C)c1ccc(Cc2ccc(N(C)C)cc2)cc1`: the outcome in test [1], in [2], in [4], in test [5], in test [6] and in [7] was inactive. Moreover, the outcome in [8], in test [9], in [10], in [11], in test [12] and in test [13] was inactive. Moreover, the outcome in [14], in test [15], in test [16], in test [18], in test [19] and in [20] was inactive. In addition, the AC50 in [3] and in [17] was 20 µM (active) in each case.

Regarding `CCn1nc(Cc2ccccc2)cc1C1CCN(C[C@H]2C[C@H](N(C)[C@@H](C(=O)O)C(C)C)C[C@@H]2c2cccc(F)c2)CC1`, the outcome in test [1], in [2], in test [3], in test [4], in test [5] and in [6] was inactive. In addition, the result in test [7], in [8], in [9], in test [10], in test [11] and in test [12] was inactive. Also, the result in test [13], in test [14], in test [15], in test [16], in test [17] and in test [18] was inactive. Also, the outcome in [19] and in test [20] was inactive.

The record behind these values is PubChem BioAssay (EPA / NIEHS).
